# Laboratory results reported in PubChem BioAssay (NCATS).
# Inconclusive results are not listed. Where a call stands in place of a potency, no number is given. Activity calls are given as the source filed them. Calls follow the shape of the dose curve; as a rule, active = well fitted cell-killing curve with a large enough effect; inconclusive = small, poorly fitted or top-dose-only effect, or effect the other way; inactive = flat fitted curve, though single readings scatter.
# Test system: Tov112D
# Test: Primary qHTS to identify gynecologic anti-cancer compounds using libraries of approved drugs and bioactive compounds (AID 1345084); also: nearly all actives have a fitted effect of over 55% in size
# Details: Gynecologic cancer cell panel viability, ATPlite luminescence, 48 h; series mostly up to 57.5 µM
# Summary of the method: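 Five-concentration response, 48 h; readout is ATP-driven luciferase luminescence.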
row,SMILES,Potency
1,CCC(=O)Oc1ccc2c(c1)CC[C@@H]1[C@@H]2CC[C@@]2(C)[C@H]1C[C@@H](OC(=O)CC)[C@@H]2OC(=O)CC,inactive
2,O=C1CC(c2ccc(Cl)cc2)CC(=O)N1,inactive
3,CCOc1c(N2CCOCC2)cnn(C)c1=O,inactive
4,CC(C)C(=O)Nc1cccc(C2CN3CCSC3=N2)c1 (centres undefined),inactive
5,COCCc1ccc(OCC2CO2)cc1 (centres undefined),inactive
6,CCN(CC)C(=O)C1CN2CCc3cc(OC)c(OC)cc3C2CC1OC(C)=O (centres undefined),inactive
7,COCCOCC(OC)OC,inactive
8,CCCc1ccc(OCC(=O)N2CCN(C(=O)COc3ccc(CCC)cc3OC)CC2)c(OC)c1,inactive
9,NS(=O)(=O)c1cc2c(cc1Cl)CN(C1CCCCC1)C2=O,inactive
10,Oc1cccc2[nH]ccc12,inactive
11,CCCCC(CC)CNC(=O)CC(C)OC(=O)CCC(=O)O (centres undefined),inactive
12,Cc1onc(-c2c(Cl)cccc2Cl)c1C(=O)Cl,inactive
13,[O-][n+]1cccc(/C(Cl)=N/OC[C@@H](O)CN2CCCCC2)c1,inactive
14,CC(=O)N1CCN(c2ccc(O)cc2)CC1,inactive
15,COC(=O)c1ccc(NC(C)=O)cc1OC,inactive
16,CCCC(=O)OCOC(=O)C1=C(C)NC(C)=C(C(=O)OC)C1c1cccc(Cl)c1Cl (centres undefined),inactive
17,Nc1nc(=O)n([C@@H]2O[C@H](CO)[C@@H](O)[C@@H]2F)cc1I,inactive
18,CN(C)[C@@H]1C(=O)C(C(N)=O)=C(O)[C@@]2(O)C(=O)C3=C(O)c4c(O)cccc4C[C@H]3C[C@@H]12,inactive
19,Cc1ccc2c(Cl)cc(Cl)c(O)c2n1,inactive
20,C[C@@H]1C[C@H]2[C@@H]3CCC4=CC(=O)C=C[C@]4(C)[C@@]3(F)[C@@H](O)C[C@]2(C)[C@@]1(O)C(=O)COC(=O)c1ccncc1,inactive

row,SMILES,Potency
1,CCC(=O)O[C@H]1[C@H](O[C@@H]2[C@@H](C)[C@H](O[C@H]3C[C@@](C)(OC)[C@@H](O)[C@H](C)O3)[C@@H](C)C(=O)O[C@H](CC)[C@@](C)(O)[C@H](O)[C@@H](C)C(=O)[C@H](C)C[C@@]2(C)O)O[C@H](C)C[C@@H]1N(C)C,inactive
2,C/C(=N\O)[C@@H](C)NCC(C)(C)CN[C@H](C)/C(C)=N/O,inactive
3,COc1ccc(CCC(C)=O)cc1,inactive
4,CCOCCn1c(C2CCN(CCc3ccc(C(C)(C)C(=O)O)cc3)CC2)nc2ccccc21,inactive
5,O=C(C1CCCCC1)N1CC(=O)N2CCCc3ccccc3C2C1 (centres undefined),inactive
6,CN1Cc2cc(C(=O)N3CCC(C4CCNCC4)CC3)ccc2NC(CC(=O)O)C1=O (centres undefined),inactive
7,CCCCN(CCN(CCCC)C(=O)N1CCOCC1)C(=O)N1CCOCC1,inactive
8,C/C(=C1\CCOC(=O)S1)N(C=O)Cc1cnc(C)nc1N,inactive
9,Cc1oc(-c2ccccc2)nc1CCC(=O)c1ccc(CC2SC(=O)NC2=O)cc1 (centres undefined),inactive
10,CC(C)Cc1ccc(C(C)C(=O)OCc2ccccn2)cc1 (centres undefined),inactive
11,Nc1ncnc2c1ncn2Cc1c(F)cccc1Cl,inactive
12,CNC(=O)c1cnn(-c2nc(N)c3ncn([C@@H]4O[C@H](CO)[C@@H](O)[C@H]4O)c3n2)c1,inactive
13,CC(C)N(CCC(=O)c1ccc2ccccc2c1)Cc1ccccc1,inactive
14,Cc1nc(C2CCCCC2)c(-c2ccc(S(N)(=O)=O)c(F)c2)o1,inactive
15,O=C(O)C(=O)Nc1cccc(-c2nn[nH]n2)c1,inactive
16,CN1CCN(N)CC1,inactive
17,CC(=O)OC[C@H]1O[C@@H](OC(C)=O)[C@H](OC(C)=O)[C@@H]1OC(C)=O,inactive
18,COCCc1ccccn1,inactive
19,Cc1cccc(OCC(O)CNC(C)(C)C)c1C (centres undefined),inactive
